Test results published in PubChem BioAssay (Tox21).
Values without a mark were called inactive. Results filed as inconclusive are left out. Entries that show only a call come without a potency. Activity calls are given as the source filed them. The call rests on the fitted dose curve; in most records, active means well fitted curve in the direction sought with a large enough effect in the repeat runs; inconclusive means weak or mixed curves; inactive means no such curve, though single readings can be large; an effect the other way counts as inactive or inconclusive.

Key:
[1] = qHTS RealTime-Glo MT Cell Viability Assay in HepG2 cells - 40 hour (AID 1224870); further: nearly all actives have a fitted effect of over 50% in size
In short: (§1)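 HepG2 cells (600/well) mixed with RealTime-Glo MT reagent, settled 5 h at 37 C/5% CO2 before compound addition. Nonlytic NanoLuc luminescence from viable-cell prosubstrate reduction read repeatedly during 40 h treatment at 37 C.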

[2] = qHTS RealTime-Glo MT Cell Viability Assay in HEK293 cells - 16 hour (AID 1224872); further: top concentration of the series differs between compounds; nearly all actives have a fitted effect of over 50% in size
In short: (§2)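 HEK293 cells seeded with NanoLuc/prosubstrate reagent, rested 5 h at 37 C, then dosed and kept at 37 C up to 40 h. Nonlytic real-time luminescence from viable cells read at 0, 8, 16, 24, 32 and 40 h.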

[3] = qHTS RealTime-Glo MT Cell Viability Assay in HepG2 cells - 8 hour (AID 1224873); further: nearly all actives have a fitted effect of over 55% in size
In short: as §1

[4] = A CellTox Green Cytotoxicity Assay to monitor cytotoxicity in HEK293 cells - 24 hour (AID 1224875); further: series mostly up to about 77 µM; nearly all actives have a fitted effect of over 45% in size
In short: (§3)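 Seeding of HEK293 cells together with cytotoxicity dye preceded a 5 h incubation at 37 C/5% CO2. Test compounds in DMSO were then added and fluorescence monitored across 40 h.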

[5] = A CellTox Green Cytotoxicity Assay to monitor cytotoxicity in HepG2 cells - 16 hour (AID 1224876); further: nearly all actives have a fitted effect of over 45% in size
In short: (§4)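 Nonlytic assay: viable cells exclude the dye, so fluorescence scales with cell death. HepG2 at 600 cells/well, compounds added after 5 h, signal read across 40 h.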

[6] = A CellTox Green Cytotoxicity Assay to monitor cytotoxicity in HepG2 cells - 40 hour (AID 1224879); further: nearly all actives have a fitted effect of over 40% in size
In short: as §4

[7] = qHTS RealTime-Glo MT Cell Viability Assay in HEK293 cells - 0 hour (AID 1224880); further: nearly all actives have a fitted effect of over 45% in size; further: potency means the concentration at half of the fitted maximal effect
In short: (§5)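 Tox21 screen in HEK293 using RealTime-Glo MT chemistry, with cells and reagent co-dispensed. Luminescence proportional to viable cell number was captured at intervals during 40 h compound exposure at 37 C.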

[8] = A CellTox Green Cytotoxicity Assay to monitor cytotoxicity in HEK293 cells - 32 hour (AID 1224881); further: nearly all actives have a fitted effect of over 40% in size
In short: as §3

[9] = A CellTox Green Cytotoxicity Assay to monitor cytotoxicity in HepG2 cells - 0 hour (AID 1224882); further: nearly all actives have a fitted effect of over 35% in size
In short: as §4

[10] = A CellTox Green Cytotoxicity Assay to monitor cytotoxicity in HepG2 cells - 32 hour (AID 1224883); further: nearly all actives have a fitted effect of over 50% in size
In short: as §4

[11] = A CellTox Green Cytotoxicity Assay to monitor cytotoxicity in HEK293 cells - 8 hour (AID 1224884); further: nearly all actives have a fitted effect of over 35% in size
In short: as §3

[12] = qHTS RealTime-Glo MT Cell Viability Assay in HepG2 cells - 16 hour (AID 1224885); further: nearly all actives have a fitted effect of over 50% in size
In short: (§6)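 HepG2 cells (600/well) were dispensed with RealTime-Glo reagents, incubated 5 h at 37 °C, then treated with compounds in DMSO for up to 40 h. Nonlytic NanoLuc luminescence reflecting viable cells was read at each stated time point.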

[13] = qHTS RealTime-Glo MT Cell Viability Assay in HEK293 cells - 24 hour (AID 1224886)
In short: as §2

[14] = qHTS RealTime-Glo MT Cell Viability Assay in HEK293 cells - 8 hour (AID 1224887)
In short: as §5

[15] = A CellTox Green Cytotoxicity Assay to monitor cytotoxicity in HEK293 cells - 16 hour (AID 1224888); further: nearly all actives have a fitted effect of over 35% in size
In short: as §3

[16] = qHTS RealTime-Glo MT Cell Viability Assay in HepG2 cells - 0 hour (AID 1224889); further: nearly all actives have a fitted effect of over 50% in size; further: potency means the concentration at half of the fitted maximal effect
In short: as §6

[17] = A CellTox Green Cytotoxicity Assay to monitor cytotoxicity in HEK293 cells - 40 hour (AID 1224871); further: nearly all actives have a fitted effect of over 45% in size
In short: as §3

[18] = qHTS RealTime-Glo MT Cell Viability Assay in HEK293 cells - 40 hour (AID 1224874); conditions: RealTime-Glo luminescence; max response: stronger effect = lower value; further: nearly all actives have a fitted effect of over 50% in size
In short: as §5

[19] = qHTS RealTime-Glo MT Cell Viability Assay in HepG2 cells - 32 hour (AID 1224877); further: nearly all actives have a fitted effect of over 55% in size
In short: as §6

[20] = A CellTox Green Cytotoxicity Assay to monitor cytotoxicity in HepG2 cells - 24 hour (AID 1224878); further: nearly all actives have a fitted effect of over 45% in size
In short: as §4

Row | SMILES | Potency [1] | Potency [2] | Potency [3] | Potency [4] | Potency [5] | Potency [6] | Potency [7] | Potency [8] | Potency [9] | Potency [10] | Potency [11] | Potency [12] | Potency [13] | Potency [14] | Potency [15] | Potency [16] | Potency [17] | max response [18] [%] | Potency [19] | Potency [20]
1 | Clc1cc(Cl)nc(Cl)n1 | inactive | inactive | inactive | inactive | inactive | inactive | inactive | inactive | inactive | inactive | inactive | inactive | inactive | inactive | inactive | inactive | – | – | – | –
2 | OC(CCN1CCCC1)(c1ccccc1)C1CCCCC1 (stereo not drawn) | – | inactive | inactive | inactive | inactive | inactive | inactive | inactive | – | inactive | inactive | inactive | inactive | inactive | inactive | inactive | inactive | -3.9 | inactive | inactive
3 | COc1ccccc1Oc1c(NS(=O)(=O)c2ccc(C(C)(C)C)cc2)nc(-c2ncccn2)nc1OCCO | – | inactive | inactive | inactive | inactive | inactive | inactive | inactive | inactive | inactive | inactive | inactive | inactive | inactive | inactive | inactive | inactive | -19.3 | – | inactive
4 | C[C@H]1C[C@H](O)c2ccsc2S1(=O)=O | – | inactive | inactive | inactive | – | inactive | inactive | inactive | inactive | inactive | inactive | inactive | inactive | inactive | inactive | inactive | inactive | 2.25 | inactive | inactive
5 | Cc1cc(O)c(C)c(C)c1O | inactive | – | inactive | – | – | inactive | inactive | – | inactive | inactive | inactive | inactive | – | – | inactive | inactive | – | – | inactive | inactive
6 | C=CC(=O)[O-].C=CC(=O)[O-].[Zn+2] | – | inactive | inactive | inactive | inactive | inactive | inactive | inactive | – | inactive | inactive | inactive | – | inactive | inactive | inactive | inactive | 0.547 | – | –
7 | CCCCC(CC)COP(=O)(O)O (stereo not drawn) | inactive | inactive | inactive | – | inactive | inactive | inactive | – | inactive | inactive | inactive | inactive | – | inactive | – | inactive | – | – | inactive | inactive
8 | CC1=C(Br)C(=O)C(Br)=C/C1=C(/c1ccccc1S(=O)(=O)O)c1cc(Br)c(O)c(Br)c1C | – | inactive | inactive | inactive | inactive | inactive | 33.3 µM (active) | inactive | inactive | inactive | – | – | inactive | inactive | inactive | 16.7 µM (active) | inactive | 1.66 | inactive | inactive
